# Bioassay records (PubChem)
# Shown are actives, neighbours in structure and some others; about 2.4% of the full set was active somewhere.
# NFkB binder = NF-kappa-B p105 (human) binding; P19838; Small molecule microarray, anti-His fluorescence binding; calls only; 17,000 tested, 1.3% active;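 active = spot fluorescence over background significantly raised, with a chance value under 7% in all four replicate spots of the compound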;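 note: probe protein is his-tagged human p50 processed subunit at 1 µg/ml; raw spot fluorescence signals with no normalization applied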
# c-Myc SMM = binds human c-Myc on microarray. P01106. small molecule microarray, His-c-Myc binding, anti-His fluorescence. calls only. 17,000 tested, 1.5% active. AID 624141;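 active = spot fluorescence over background with P-value below 7% in all four replicate spots, showing protein binding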;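 note: score is binary with 100 for all four spots passing and 0 otherwise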
# Target sequence (P01106 whole entry, looked up): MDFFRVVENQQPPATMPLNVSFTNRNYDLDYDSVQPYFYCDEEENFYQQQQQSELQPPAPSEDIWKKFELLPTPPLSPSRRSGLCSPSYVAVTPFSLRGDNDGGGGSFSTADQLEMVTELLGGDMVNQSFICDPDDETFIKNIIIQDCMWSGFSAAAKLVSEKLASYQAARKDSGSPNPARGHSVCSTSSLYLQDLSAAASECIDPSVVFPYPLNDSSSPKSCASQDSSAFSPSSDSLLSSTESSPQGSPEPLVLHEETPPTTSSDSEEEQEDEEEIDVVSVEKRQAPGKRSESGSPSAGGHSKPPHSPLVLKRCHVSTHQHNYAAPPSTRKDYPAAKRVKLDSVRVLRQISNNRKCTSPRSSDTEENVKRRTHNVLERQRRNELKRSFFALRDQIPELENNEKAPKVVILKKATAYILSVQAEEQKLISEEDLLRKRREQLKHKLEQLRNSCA
# p53 mut binder = binds human mutant p53 on microarray. small molecule microarray binding, anti-GST fluorescence. calls only. 17,000 tested, 0.4% active;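 active = compounds whose four printed spots each glow above background more than chance allows, each with a p-value under 7%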
# STAT3 SMM = binders of human STAT3; P40763; Small molecule microarray, His-STAT3 binding, anti-His fluorescence; 17,000 tested, 0.2% active; AID 624138; calls only;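 active = compounds whose four printed spots each show fluorescence over background unusually high for their array block, chance value under 7%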
# Active calls of the source: *; i = inactive; + = active, no number.
SMILES,NFkB binder,c-Myc SMM,p53 mut binder,STAT3 SMM
CS(=O)(=O)N(CC(N)=O)c1cc(Cl)c(Cl)cc1Cl,i,i,i,i
COc1ccc([Si](C)(C)[C@H]2[C@H](CCO)O[C@@]3(C(=O)N(Cc4ccccc4)c4ccc(NC(=O)[C@H](C)O)cc43)[C@@H]2C)cc1,+,i,+,i
CC1(C(=O)c2ccccc2)C2c3c(ccc4ccccc34)OC(=O)C21C(=O)c1ccco1 (centres undefined),i,i,i,i
C[C@@H]1CN([C@@H](C)CO)C(=O)Cc2cc(NC(=O)CCN3CCOCC3)ccc2O[C@H]1CN(C)Cc1ccc(-c2ccccc2)cc1,i,+,i,i
C[C@@H]1CN([C@@H](C)CO)C(=O)c2cc(NC(=O)c3ccncc3)ccc2O[C@@H](C)CCCCO[C@H]1CN(C)C(=O)Nc1cccc2ccccc12,+,+,i,i
CC(C)NC(=O)Nc1ccc2c(c1)C(=O)N([C@@H](C)CO)C[C@@H](C)[C@H](CN(C)Cc1ccccc1)OCCCC[C@H](C)O2,+,+,i,i
COc1ccc(C#Cc2ccc3c(c2)[C@]2(C(=O)N3)[C@H](C(=O)N3CCc4cc(OC)c(OC)cc4C3)[C@H]3C(=O)O[C@H](c4ccccc4)[C@H](c4ccccc4)N3[C@@H]2c2ccc(OCCO)cc2)cc1,+,i,i,i
CCOC(=O)c1ccc(COc2ccc(-c3cnc4ccccc4n3)cc2)o1,i,i,i,i
Cc1nn(CCCC(=O)O)c(C)c1[N+](=O)[O-],i,+,i,i
C[C@@H]1CCCCO[C@@H](CN(C)C(=O)Nc2cccc3ccccc23)[C@H](C)CN([C@H](C)CO)C(=O)c2cc(N(C)C)ccc2O1,+,+,i,i
CCC(=O)Nc1ccc2nc(SCc3ccccc3C#N)sc2c1,i,i,i,i
O=C(Cn1ccc([N+](=O)[O-])n1)N1CCOCC1,i,i,i,i
C=CCOC(=O)[C@H]1[C@@H]2C(=O)O[C@@H](c3ccccc3)[C@@H](c3ccccc3)N2[C@@H](c2ccc(OCCOC(=O)[C@@H]3C[C@@H]4C(=O)N5CCC[C@H]5C(=O)N4[C@@H]3c3cccc(OCCO)c3)cc2)[C@]12C(=O)Nc1ccc(I)cc12,+,i,i,i
C=CCOC(=O)[C@H]1[C@@H]2C(=O)O[C@@H](c3ccccc3)[C@@H](c3ccccc3)N2[C@@H](c2ccc(OCCOC(=O)[C@@H]3C[C@@H]4C(=O)NCC(=O)N4[C@@H]3c3ccc(O)cc3)cc2)[C@]12C(=O)Nc1ccccc12,+,i,i,i
CCOc1ccc(C)cc1S(=O)(=O)n1nnc2ccccc21,+,+,i,i
CC(C(=O)Oc1cccc2cccnc12)N1C(=O)c2ccccc2C1=O (centres undefined),i,i,i,i
CS(=O)(=O)N(CC(=O)NC1CC2CCC1C2)c1cc(Cl)cc(Cl)c1 (centres undefined),i,i,i,i
Cc1c(CC(=O)O)c(=O)oc2cc(OCC(=O)O)ccc12,i,+,i,i
C[C@]12CCC3C(CC[C@@H]4C[C@H](O)CC[C@]34C)C1CC[C@]2(O)C(=O)CO (some centres undefined),i,i,i,i
C[C@@H]1CN([C@H](C)CO)C(=O)Cc2cc(NC(=O)CCN3CCOCC3)ccc2O[C@H]1CN(C)Cc1ccc(-c2ccccc2)cc1,i,i,i,i
c1ccc(Cn2c(SCc3nc4ccccc4[nH]3)nc3ccccc32)cc1,i,i,i,i
Cc1cccnc1NC(=S)NC(=O)c1cncc(Br)c1,i,+,i,i
C[C@@H]1CCCCO[C@H](CN(C)C)[C@@H](C)CN([C@H](C)CO)C(=O)c2cc(NC(=O)Nc3ccc(C(F)(F)F)cc3)ccc2O1,i,i,i,i
CC(C)C1CCC2(C)CCC(O)C(C)(O)C2C1OC(=O)/C=C/c1ccccc1 (centres undefined),i,i,i,i
Cc1sc2ncnc(SCC(=O)Nc3nsc(-c4ccccc4)n3)c2c1C,i,i,i,i
SMILES,NFkB binder,c-Myc SMM,p53 mut binder,STAT3 SMM
CCOc1cc([N+](=O)[O-])ccc1NC(=O)CC1Sc2ccccc2NC1=O (centres undefined),i,i,i,i
C[C@@H]1CN([C@@H](C)CO)C(=O)c2cc(NS(C)(=O)=O)ccc2O[C@@H](C)CCCCO[C@@H]1CN(C)C(=O)Nc1ccc(C(F)(F)F)cc1,i,i,i,+
COC(=O)COc1ccc(NC(=O)c2ccc(NC(C)=O)cc2)cc1,i,i,i,i
C[C@H](CO)N1C[C@H](C)[C@@H](CN(C)S(=O)(=O)c2ccc(F)cc2)OCCCC[C@H](C)Oc2ccc(NC(=O)Nc3ccc(C(F)(F)F)cc3)cc2C1=O,+,i,i,i
COc1cc(OC)c(C2=NOC(C(=O)NCc3ccco3)C2)cc1Cl (centres undefined),i,i,i,i
[N-]=[N+]=NCc1ccccc1C[C@@]1(C(=O)N2CCCCC2)N=C(c2ccc(OCCCO)cc2)O[C@@H]1c1ccccc1,i,i,i,+
C[C@@H]1CCCCO[C@H](CN(C)C(=O)CCC(F)(F)F)[C@H](C)CN([C@@H](C)CO)C(=O)c2cc(NC(=O)c3ccncc3)ccc2O1,+,i,i,i
C[C@@H]1CN([C@@H](C)CO)C(=O)c2cc(NC(=O)c3ccccc3)ccc2O[C@@H](C)CCCCO[C@H]1CN(C)CC1CCCCC1,i,+,i,i
Cc1cc(C)cc(N(CC(=O)Nc2ccc(Br)c(Cl)c2)S(C)(=O)=O)c1,i,i,i,i
COc1ccc(CO[C@H]2O[C@H](CO)[C@@H](O)[C@H](O)[C@H]2NC(C)=O)c2cc(C)oc12,i,i,i,i
CSc1cccc(NC(=O)CNS(=O)(=O)c2c(C)cc(C)cc2C)c1,i,i,i,i
[N-]=[N+]=NCc1ccccc1C[C@@]1(C(=O)N2CCOCC2)N=C(c2ccc(OCCCO)cc2)O[C@@H]1c1ccccc1,i,i,i,i
CC(=O)Cc1ccccc1OCC(=O)O,+,+,i,i
